Screens as filed in PubChem BioAssay.
rCAG RNA binder = molecules binding r(CAG) RNA repeats | r(CAG) RNA repeat, TO-PRO-1 dye displacement fluorescence | inhibition, % at 3 µM | 1.3% of 370,000 active | AID 651821;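 active = inhibition above the plate cutoff, the mean of all test compounds on that plate plus 3 SD, cut at about 35% in these data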;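 note: 0% = DMSO alone and 100% = 100 µM mitoxantrone as full dye displacement; higher means more dye released from RNA so lower well fluorescence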
NR3A LBD binder = modulates the human NR3A ligand-binding domain | Tm shift relative to glycine control, % at 25 µM | 2.5% of 340,000 active | AID 1259313 | NR3A LBD differential scanning fluorimetry, Tm shift; 0% = protein alone, 100% = glycine-bound protein;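 active = melting temperature shift of at least 10% of the positive control shift, at one fixed dose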
ADAM10 inh = ADAM10 inhibition, QFRET primary screen; recombinant ADAM10, EDANS/DABCYL FRET peptide cleavage, 3 h; inhibition, % at 7 µM; 0.62% of 370,000 active; AID 720582;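 active = inhibition above a per-campaign cutoff equal to the mean of compounds falling between control-based bounds plus 3 SD, cut at about 20% in these data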;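 note: 0% = DMSO wells while the 100% control is not disclosed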
ADAM17 inh = inhibits human ADAM17; recombinant ADAM17, EDANS/DABCYL FRET peptide cleavage; AID 720648; inhibition, % at 6.95 µM; 0.83% of 370,000 active;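 active = inhibition above the mean of compounds lying between control limits plus 3 SD, set per campaign, cut at about 8.5% in these data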;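 note: 0% = DMSO-only wells as the low control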
Target sequence (P78536 215-824 limits assumed): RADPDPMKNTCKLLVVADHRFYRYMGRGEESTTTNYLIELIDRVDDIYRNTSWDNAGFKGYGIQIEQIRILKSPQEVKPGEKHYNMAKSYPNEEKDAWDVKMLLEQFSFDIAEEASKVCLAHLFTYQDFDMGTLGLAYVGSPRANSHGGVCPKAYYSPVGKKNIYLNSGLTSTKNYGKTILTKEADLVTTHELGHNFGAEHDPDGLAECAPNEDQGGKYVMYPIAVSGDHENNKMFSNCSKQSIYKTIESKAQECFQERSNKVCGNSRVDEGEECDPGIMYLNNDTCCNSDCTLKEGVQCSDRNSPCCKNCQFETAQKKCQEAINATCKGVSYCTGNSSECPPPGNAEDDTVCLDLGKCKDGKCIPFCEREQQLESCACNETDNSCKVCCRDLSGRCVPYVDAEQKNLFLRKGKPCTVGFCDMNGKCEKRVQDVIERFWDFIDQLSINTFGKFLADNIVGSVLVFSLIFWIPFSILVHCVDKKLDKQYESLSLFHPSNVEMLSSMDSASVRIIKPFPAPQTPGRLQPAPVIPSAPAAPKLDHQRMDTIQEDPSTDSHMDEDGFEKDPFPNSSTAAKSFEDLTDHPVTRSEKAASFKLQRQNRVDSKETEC
AHR act = human AHR activation. P35869. AHR-responsive luciferase reporter cells, luminescence. activation, % at 5 µM. 2.5% of 320,000 active. AID 2796; in the data active = activation above about 47%;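 note: 0% = vehicle wells and 100% = reference agonist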
KLK7 zymogen act = activators of human kallikrein-7 zymogen; P49862; purified proKLK7, EDANS-DABCYL substrate fluorescence; 100% is mature enzyme control, 0% vehicle; activation, % at 7 µM; 0.9% of 370,000 active;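 active = activation above the mean of all tested compounds plus 3 SD, computed per campaign excluding outliers beyond control limits, cut at about 13% in these data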
ADAM10 confirm = confirmation of inhibitors of human ADAM10. shares compounds with ADAM10 inh. ADAM10 QFRET peptide cleavage, EDANS fluorescence. inhibition, % at 6.95 µM. 1% of 2,100 active. AID 743208;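 active = inhibition above about 20% chosen separately for each screening run, limit read from the data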;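 note: 0% = DMSO wells and 100% = marimastat wells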
ADAM17 ctr = counter-screen for ADAM10 exosite inhibitors: inhibitors of human ADAM17; ADAM17 QFRET peptide cleavage, EDANS fluorescence; 0.5% of 2,100 active; inhibition, % at 6.95 µM; shares compounds with ADAM10 inh;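 active = mean triplicate inhibition above the solvent-only control wells' mean plus 3 SD, cut at about 12% in these data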;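 note: 0% = DMSO wells and 100% = marimastat wells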
ADAM10 counter = counter-screen for ADAM17 exosite inhibitors: inhibitors of human ADAM10; 47% of 2,900 active; inhibition, % at 6.95 µM; recombinant ADAM10, EDANS/DABCYL FRET peptide cleavage, 3 h; AID 743256; shares compounds with ADAM17 inh;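 active = mean inhibition over the triplicate runs exceeds the activity threshold set in the earlier primary screen, cut at about 20% in these data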;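 note: 0% = DMSO wells and 100% = marimastat wells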
ADAM17 confirm = human ADAM17 inhibition, confirmation; shares compounds with ADAM17 inh; recombinant ADAM17, EDANS/DABCYL QFRET peptide cleavage; inhibition, % at 6.95 µM; 65% of 2,900 active;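 active = mean inhibition across replicates above the hit cutoff set in the primary screen, cut at about 8.5% in these data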;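 note: 0% = DMSO wells and 100% = marimastat wells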
Numbers without * were called inactive. An excerpt weighted towards active compounds, which were near 7% of everything screened.

How did CC(C)Cc1nnc(NC(=O)CCC(=O)N2CCN(c3ccccc3F)CC2)s1 do in these assays?
rCAG RNA binder: -10; NR3A LBD binder: -3; ADAM10 inh: -10; ADAM17 inh: -1; AHR act: 0; KLK7 zymogen act: 0

How did COc1ccc(S(=O)(=O)N2CCOC2CNC(=O)C(=O)NCc2ccccn2)cc1OC (centres undefined) do in these assays?
rCAG RNA binder: 7; ADAM10 inh: 13; ADAM17 inh: 5; KLK7 zymogen act: 0

Results for Cc1ccc(S(=O)(=O)N(CCCO)CC(O)CON=C2c3ccccc3-c3ccccc32)cc1 (centres undefined) ?
rCAG RNA binder: 12; NR3A LBD binder: -2; ADAM10 inh: 35*; ADAM17 inh: 19*; AHR act: 11; KLK7 zymogen act: 0; ADAM10 confirm: 7; ADAM17 ctr: 3; ADAM10 counter: 19; ADAM17 confirm: 12*

What do the screens show for `CCCCN1CC(COCc2ccccc2)Oc2cccc(OCCN3C(=O)[C@@H]4[C@H](C3=O)C3C=C[C@H]4C3)c2S1(=O)=O` (some centres undefined)?
rCAG RNA binder: 6; NR3A LBD binder: 2; ADAM10 inh: 26*; ADAM17 inh: 13*; KLK7 zymogen act: 1; ADAM10 confirm: 7; ADAM17 ctr: 2; ADAM10 counter: 44*; ADAM17 confirm: 18*

Results for C[C@@H]1C=CCCO[C@]12C(=O)Nc1ccccc12 ?
rCAG RNA binder: 1; ADAM10 inh: -34; ADAM17 inh: -11; KLK7 zymogen act: 1

Results for Cc1ccccc1S(=O)(=O)Cc1ccc(C(=O)N2CCN(c3cccc(C)c3C)CC2)o1 ?
rCAG RNA binder: -1; NR3A LBD binder: 0; ADAM10 inh: 22*; ADAM17 inh: 9.0*; AHR act: 0; KLK7 zymogen act: 0; ADAM10 confirm: 5; ADAM17 ctr: 1; ADAM10 counter: 18; ADAM17 confirm: 12*

How did COc1ccc(CNc2nc(-c3ccccc3)nc3ccccc23)cc1OC do in these assays?
rCAG RNA binder: 3; NR3A LBD binder: 5; ADAM10 inh: 22*; ADAM17 inh: 13*; AHR act: 5; KLK7 zymogen act: 0; ADAM10 confirm: 7; ADAM17 ctr: 3; ADAM10 counter: 24*; ADAM17 confirm: 17*

How did CS(=O)(=O)N(CC(=O)Nc1cccc(F)c1)c1cccc([N+](=O)[O-])c1 do in these assays?
rCAG RNA binder: 4; NR3A LBD binder: -7; ADAM10 inh: -6; ADAM17 inh: -3; AHR act: 4; KLK7 zymogen act: 0

What do the screens show for `CCc1ccc(/C=c2\s/c(=C\C(=O)C(C)(C)C)[nH]c2=O)cc1`?
rCAG RNA binder: 27; NR3A LBD binder: 9; ADAM10 inh: 33*; ADAM17 inh: 17*; AHR act: 27; KLK7 zymogen act: -1; ADAM10 confirm: 11; ADAM17 ctr: 5; ADAM10 counter: 20*; ADAM17 confirm: 17*

How did Cc1nccn1-c1ccc(NC(=O)[C@@H](Cc2ccccc2)NC(=O)[C@H]2O[C@@H](n3ccc(=O)[nH]c3=O)[C@H](O)[C@@H]2O)cc1 do in these assays?
rCAG RNA binder: 2; ADAM10 inh: -8; ADAM17 inh: -2; KLK7 zymogen act: 0

What do the screens show for `CC1=C(C(=O)Nc2ccccc2)C(c2ccc(C)o2)n2c(s/c(=C/c3ccccc3)c2=O)=N1` (centres undefined)?
rCAG RNA binder: 6; NR3A LBD binder: -1; ADAM10 inh: 8; ADAM17 inh: -2; AHR act: -2; KLK7 zymogen act: 0
